Measured values taken from PubChem BioAssay (EPA / NIEHS).
Records with an inconclusive call do not appear. Active and inactive are the calls of the source. How the source made its calls: active means hit-call score of the fitted dose curve at least 0.9, where 1 is the maximum; inconclusive means response in the unintended direction; inactive means score below 0.9.

Legend:
[1] = molecular target: human Adenosine A2a Receptor (AdoRA2a), ADORA2A (gene 135) (UniProt P29274); experiment: NVS_GPCR_hAdoRA2a: NovaScreen (NVS) G Protein-Coupled Receptor Assay for human Adenosine A2a Receptor (AdoRA2a) (AID 2283256)
human Adenosine A2a Receptor (AdoRA2a), ADORA2A (gene 135), sequence (P29274 whole entry, looked up): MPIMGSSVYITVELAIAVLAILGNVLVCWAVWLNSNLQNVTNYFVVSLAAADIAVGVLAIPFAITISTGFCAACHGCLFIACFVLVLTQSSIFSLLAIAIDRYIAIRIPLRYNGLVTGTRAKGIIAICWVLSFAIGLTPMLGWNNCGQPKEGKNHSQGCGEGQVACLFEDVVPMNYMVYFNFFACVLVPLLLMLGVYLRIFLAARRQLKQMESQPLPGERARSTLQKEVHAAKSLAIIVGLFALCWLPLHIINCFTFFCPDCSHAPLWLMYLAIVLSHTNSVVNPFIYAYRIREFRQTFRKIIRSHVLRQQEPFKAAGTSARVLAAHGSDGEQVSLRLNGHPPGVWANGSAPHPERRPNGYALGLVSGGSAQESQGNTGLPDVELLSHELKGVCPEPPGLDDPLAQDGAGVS
Summary of the method: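 HEK293-derived receptor preparation, radioligand displacement, 1.5 h, filtration + scintillation read. Loss of bound signal scored vs DMSO. Single-point 25 uM in duplicate first, then concentration-response for actives.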

[2] = molecular target: Adenosine receptor A1 (Bos taurus) (UniProt P28190); experiment: NVS_GPCR_bAdoR_NonSelective: NovaScreen (NVS) G Protein-Coupled Receptor Assay for bovine Adenosine Receptor (AdoR), Non-selective Binding (AID 2283244)
Adenosine receptor A1 (Bos taurus), sequence (P28190 whole entry, looked up): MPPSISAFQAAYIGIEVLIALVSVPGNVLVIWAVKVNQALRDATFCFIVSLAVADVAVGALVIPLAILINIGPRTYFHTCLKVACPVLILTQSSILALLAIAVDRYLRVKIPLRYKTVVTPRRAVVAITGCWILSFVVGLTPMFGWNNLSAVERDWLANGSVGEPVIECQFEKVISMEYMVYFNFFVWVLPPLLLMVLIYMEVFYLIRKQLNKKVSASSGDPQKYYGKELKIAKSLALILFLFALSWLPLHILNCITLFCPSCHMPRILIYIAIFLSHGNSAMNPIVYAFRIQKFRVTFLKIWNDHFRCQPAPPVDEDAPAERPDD
Summary of the method: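 Cell-free binding with membranes from bovine striatum: radioligand displaced by test chemical, read after 1 h by filtration and scintillation. Single-point 25 uM duplicate primary, 50 uM top concentration in follow-up curves, DMSO baseline.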

[3] = molecular target: human Serotonin, 5-Hydroxytryptamine Receptor 7 (5HT7), HTR7 (gene 3363) (UniProt P34969); experiment: NVS_GPCR_h5HT7: NovaScreen (NVS) G Protein-Coupled Receptor Assay for human Serotonin, 5-Hydroxytryptamine Receptor 7 (5HT7) (AID 2283255);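 further: hits reduce specific radioligand binding relative to DMSO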
human Serotonin, 5-Hydroxytryptamine Receptor 7 (5HT7), HTR7 (gene 3363), sequence (P34969 whole entry, looked up): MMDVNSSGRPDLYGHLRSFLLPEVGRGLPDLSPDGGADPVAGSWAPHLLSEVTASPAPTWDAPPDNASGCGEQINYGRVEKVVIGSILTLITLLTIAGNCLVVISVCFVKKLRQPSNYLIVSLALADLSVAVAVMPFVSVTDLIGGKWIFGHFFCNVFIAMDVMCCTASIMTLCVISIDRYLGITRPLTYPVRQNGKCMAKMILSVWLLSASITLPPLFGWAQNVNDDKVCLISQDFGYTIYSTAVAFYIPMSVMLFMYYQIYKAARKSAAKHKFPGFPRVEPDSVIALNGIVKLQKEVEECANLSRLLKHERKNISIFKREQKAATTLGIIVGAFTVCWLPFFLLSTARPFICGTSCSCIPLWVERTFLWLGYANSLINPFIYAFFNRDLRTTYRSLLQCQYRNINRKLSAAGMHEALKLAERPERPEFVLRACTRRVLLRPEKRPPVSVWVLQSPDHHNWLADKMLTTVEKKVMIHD
Summary of the method: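 Filter-bound radioactivity counted after 1 h, with loss of specific radioligand binding fitted against DMSO. Membrane protein came from CHO cells expressing human 5HT7. Chemicals were tested first at 25 uM in duplicate, then in concentration series if active.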

[4] = system: rat Monoamine Oxidase, MAO-A, Central (MAOAC), gene 29253; experiment: NVS_ENZ_rMAOAC: NovaScreen (NVS) Enzymatic Assay for rat Monoamine Oxidase, MAO-A, Central (MAOAC) (AID 2283243);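 further: potency refers to inhibition seen as signal drop below DMSO baseline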
Summary of the method: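 Lysate-based radiometric enzyme assay using rat brain tissue; 1.5 h treatment; 25 uM single-point duplicate screen, concentration-response follow-up; loss of signal versus DMSO.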

[5] = molecular target: human Serotonin, 5-Hydroxytryptamine Receptor 5A (5HT5A), HTR5A (gene 3361) (UniProt P47898); experiment: NVS_GPCR_h5HT5A: NovaScreen (NVS) G Protein-Coupled Receptor Assay for human Serotonin, 5-Hydroxytryptamine Receptor 5A (5HT5A) (AID 2283251)
human Serotonin, 5-Hydroxytryptamine Receptor 5A (5HT5A), HTR5A (gene 3361), sequence (P47898 whole entry, looked up): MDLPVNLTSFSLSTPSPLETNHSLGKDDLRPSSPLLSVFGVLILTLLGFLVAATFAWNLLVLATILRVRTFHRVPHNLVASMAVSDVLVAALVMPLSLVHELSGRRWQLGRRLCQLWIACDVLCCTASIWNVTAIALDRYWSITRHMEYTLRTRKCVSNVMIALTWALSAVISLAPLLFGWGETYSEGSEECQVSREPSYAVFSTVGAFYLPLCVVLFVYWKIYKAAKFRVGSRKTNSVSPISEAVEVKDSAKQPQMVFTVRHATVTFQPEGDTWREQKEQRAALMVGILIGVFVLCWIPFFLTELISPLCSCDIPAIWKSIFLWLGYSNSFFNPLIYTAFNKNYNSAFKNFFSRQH
Summary of the method: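 Membranes from HEK293 cells, radioligand binding read by filtration and scintillation after 1 h. Single-concentration duplicate testing at 25 uM, then concentration-response for actives; positive-direction fitting relative to DMSO.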

[6] = molecular target: human Adrenergic, Beta 1 Receptor (Adrb1), ADRB1 (gene 153) (UniProt P08588); experiment: NVS_GPCR_hAdrb1: NovaScreen (NVS) G Protein-Coupled Receptor Assay for human Adrenergic, Beta 1 Receptor (Adrb1) (AID 2283258)
human Adrenergic, Beta 1 Receptor (Adrb1), ADRB1 (gene 153), sequence (P08588 whole entry, looked up): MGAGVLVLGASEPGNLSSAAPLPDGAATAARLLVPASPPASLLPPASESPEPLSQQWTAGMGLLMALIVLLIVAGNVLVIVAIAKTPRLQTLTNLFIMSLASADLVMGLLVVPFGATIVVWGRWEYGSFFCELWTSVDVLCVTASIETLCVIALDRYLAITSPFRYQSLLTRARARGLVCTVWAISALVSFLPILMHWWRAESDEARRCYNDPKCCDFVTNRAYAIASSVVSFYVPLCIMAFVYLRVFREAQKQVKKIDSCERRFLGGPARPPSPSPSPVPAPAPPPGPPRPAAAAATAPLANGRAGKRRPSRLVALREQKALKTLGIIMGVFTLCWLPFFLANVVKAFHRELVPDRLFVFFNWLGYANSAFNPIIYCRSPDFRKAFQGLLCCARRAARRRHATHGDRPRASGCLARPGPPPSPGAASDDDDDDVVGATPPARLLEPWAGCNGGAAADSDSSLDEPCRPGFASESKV
Summary of the method: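 Membranes/protein extracted from human neuroepithelioma cells, radioligand competition binding read by filtration and scintillation 2 h post-dose. Single 25 uM duplicate screen, then concentration-response follow-up; DMSO as negative control.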

[7] = molecular target: human Adenosine A1 Receptor (AdoRA1), ADORA1 (gene 134) (UniProt P30542); experiment: NVS_GPCR_hAdoRA1: NovaScreen (NVS) G Protein-Coupled Receptor Assay for human Adenosine A1 Receptor (AdoRA1) (AID 2283254)
human Adenosine A1 Receptor (AdoRA1), ADORA1 (gene 134), sequence (P30542 whole entry, looked up): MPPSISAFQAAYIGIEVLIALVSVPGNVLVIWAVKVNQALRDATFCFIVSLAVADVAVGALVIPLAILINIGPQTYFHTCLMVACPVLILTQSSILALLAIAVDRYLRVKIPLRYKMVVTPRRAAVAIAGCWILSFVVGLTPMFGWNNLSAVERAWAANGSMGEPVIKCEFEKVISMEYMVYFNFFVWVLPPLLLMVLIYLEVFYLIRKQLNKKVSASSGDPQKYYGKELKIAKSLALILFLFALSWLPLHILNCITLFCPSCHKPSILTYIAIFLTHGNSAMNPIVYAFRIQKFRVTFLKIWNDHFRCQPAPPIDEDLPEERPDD
Summary of the method: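 Radioligand binding was run on human cortical membranes, cell-free, with filter-based scintillation counting 1 h after dosing. The primary screen was duplicate at 25 uM, followed by concentration series. Signal loss versus DMSO was fitted positive-direction.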

[8] = molecular target: guinea pig Leukotriene D4 Receptor (LTD4), CYSLTR1 (gene 100135514) (UniProt Q2NNR5); experiment: NVS_GPCR_gLTD4: NovaScreen (NVS) G Protein-Coupled Receptor Assay for guinea pig Leukotriene D4 Receptor (LTD4) (AID 2283248)
guinea pig Leukotriene D4 Receptor (LTD4), CYSLTR1 (gene 100135514), sequence (Q2NNR5 whole entry, looked up): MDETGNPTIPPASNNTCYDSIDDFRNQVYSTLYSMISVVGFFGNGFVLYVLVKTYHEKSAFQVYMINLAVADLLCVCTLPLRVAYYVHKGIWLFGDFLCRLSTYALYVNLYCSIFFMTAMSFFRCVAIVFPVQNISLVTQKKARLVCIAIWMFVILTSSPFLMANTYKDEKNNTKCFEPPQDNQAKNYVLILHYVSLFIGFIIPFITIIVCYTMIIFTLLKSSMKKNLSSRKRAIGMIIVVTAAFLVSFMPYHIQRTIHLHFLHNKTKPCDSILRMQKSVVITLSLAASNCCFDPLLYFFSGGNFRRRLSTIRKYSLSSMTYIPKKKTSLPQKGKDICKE
Summary of the method: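 Guinea pig lung membrane preparation; bound radioligand measured by filter scintillation after 1 h, loss of signal versus DMSO marking displacement. Compounds tested at 25 uM in duplicate, hits retested to max 50 uM.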

[9] = NVS_GPCR_bNPY_NonSelective: NovaScreen (NVS) G Protein-Coupled Receptor Assay for bovine Neuropeptide Y (NPY) Receptor, Non-selective Binding (AID 2283245)
Summary of the method: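 Displacement of radioligand from bovine hippocampal membrane receptors, read by filtration and scintillation counting after 1 hour. Concentration-response to a top of 50 uM followed a 25 uM duplicate primary screen. Loss of signal versus DMSO.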

[10] = system: guinea pig Leukotriene B4 Receptor (LTB4), gene 100379538; experiment: NVS_GPCR_gLTB4: NovaScreen (NVS) G Protein-Coupled Receptor Assay for guinea pig Leukotriene B4 Receptor (LTB4) (AID 2283247)
Summary of the method: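 Membranes from guinea pig spleen incubated 2 h with radioligand and compound; bound counts measured by filtration and scintillation. Screened first at 25 uM in duplicate, then actives titrated to a 50 uM top concentration relative to DMSO.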

[11] = molecular target: human Serotonin, 5-Hydroxytryptamine Receptor 2A (5HT2A), HTR2A (gene 3356) (UniProt P28223); experiment: NVS_GPCR_h5HT2A: NovaScreen (NVS) G Protein-Coupled Receptor Assay for human Serotonin, 5-Hydroxytryptamine Receptor 2A (5HT2A) (AID 2283249)
Summary of the method: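 Radioligand displacement on human cortex tissue extract, counted by filtration and scintillation 1.5 h post-dosing. Initial single-concentration screen at 25 uM in duplicate, concentration series in follow-up; DMSO as baseline.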

[12] = system: guinea pig Muscarinic, Peripheral (Mperiperal) Receptor, Non-selective Binding, gene 100379235; experiment: NVS_GPCR_gMPeripheral_NonSelective: NovaScreen (NVS) G Protein-Coupled Receptor Assay for guinea pig Muscarinic, Peripheral (Mperiperal) Receptor, Non-selective Binding (AID 2283250)
Summary of the method: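 Screened in duplicate at 25 uM, hits retested in concentration series to 50 uM max, using bladder membrane radioligand displacement from guinea pig. Filtration and scintillation counting 1 h post-dose, fitted relative to DMSO.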

[13] = molecular target: guinea pig Opioid, Kappa 1 Receptor (OpiateK), OPRK1 (gene 100135587) (UniProt P41144); experiment: NVS_GPCR_gOpiateK: NovaScreen (NVS) G Protein-Coupled Receptor Assay for guinea pig Opioid, Kappa 1 Receptor (OpiateK) (AID 2283252);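 further: radioligand displacement from kappa opioid receptor in guinea pig cerebellar membranes; active means reduced radioligand binding relative to DMSO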
guinea pig Opioid, Kappa 1 Receptor (OpiateK), OPRK1 (gene 100135587), sequence (P41144 whole entry, looked up): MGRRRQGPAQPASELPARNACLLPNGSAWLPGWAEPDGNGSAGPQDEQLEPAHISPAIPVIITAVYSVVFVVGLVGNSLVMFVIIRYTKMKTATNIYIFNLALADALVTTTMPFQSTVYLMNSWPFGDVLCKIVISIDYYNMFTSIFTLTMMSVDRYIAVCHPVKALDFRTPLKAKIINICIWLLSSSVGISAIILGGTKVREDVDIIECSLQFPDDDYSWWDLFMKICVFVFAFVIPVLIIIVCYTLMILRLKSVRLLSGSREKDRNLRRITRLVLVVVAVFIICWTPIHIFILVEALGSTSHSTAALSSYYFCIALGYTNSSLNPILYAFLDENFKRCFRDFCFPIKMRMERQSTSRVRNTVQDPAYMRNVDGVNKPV
Summary of the method: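 Radioligand competition binding using guinea pig cerebellum membrane fraction; 2 h exposure; filter radiodetection. Single concentration 25 uM (duplicate), follow-up concentration-response for actives.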

[14] = molecular target: human Serotonin, 5-Hydroxytryptamine Receptor 6 (5HT6), HTR6 (gene 3362) (UniProt P50406); experiment: NVS_GPCR_h5HT6: NovaScreen (NVS) G Protein-Coupled Receptor Assay for human Serotonin, 5-Hydroxytryptamine Receptor 6 (5HT6) (AID 2283253)
human Serotonin, 5-Hydroxytryptamine Receptor 6 (5HT6), HTR6 (gene 3362), sequence (P50406 whole entry, looked up): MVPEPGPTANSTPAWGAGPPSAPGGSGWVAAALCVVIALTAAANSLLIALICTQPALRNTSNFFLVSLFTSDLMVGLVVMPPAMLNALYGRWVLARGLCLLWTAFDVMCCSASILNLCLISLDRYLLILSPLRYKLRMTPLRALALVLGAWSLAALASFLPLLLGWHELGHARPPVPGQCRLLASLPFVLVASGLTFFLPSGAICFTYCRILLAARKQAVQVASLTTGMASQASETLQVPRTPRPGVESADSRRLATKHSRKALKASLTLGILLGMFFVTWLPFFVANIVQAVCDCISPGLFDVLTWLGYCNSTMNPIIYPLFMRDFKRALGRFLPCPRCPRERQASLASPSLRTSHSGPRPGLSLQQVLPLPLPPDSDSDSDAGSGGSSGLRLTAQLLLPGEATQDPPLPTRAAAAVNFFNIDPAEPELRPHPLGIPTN
Summary of the method: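 Filter scintillation counting of radioligand displacement from HEK293-expressed 5HT6, 1 hour post-dose, with loss of signal relative to DMSO. Single 25 uM duplicates first, with concentration series for confirmation.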

[15] = molecular target: human Adrenergic, Alpha 2A Receptor (Adra2A), ADRA2A (gene 150) (UniProt P08913); experiment: NVS_GPCR_hAdra2A: NovaScreen (NVS) G Protein-Coupled Receptor Assay for human Adrenergic, Alpha 2A Receptor (Adra2A) (AID 2283257)
human Adrenergic, Alpha 2A Receptor (Adra2A), ADRA2A (gene 150), sequence (P08913 whole entry, looked up): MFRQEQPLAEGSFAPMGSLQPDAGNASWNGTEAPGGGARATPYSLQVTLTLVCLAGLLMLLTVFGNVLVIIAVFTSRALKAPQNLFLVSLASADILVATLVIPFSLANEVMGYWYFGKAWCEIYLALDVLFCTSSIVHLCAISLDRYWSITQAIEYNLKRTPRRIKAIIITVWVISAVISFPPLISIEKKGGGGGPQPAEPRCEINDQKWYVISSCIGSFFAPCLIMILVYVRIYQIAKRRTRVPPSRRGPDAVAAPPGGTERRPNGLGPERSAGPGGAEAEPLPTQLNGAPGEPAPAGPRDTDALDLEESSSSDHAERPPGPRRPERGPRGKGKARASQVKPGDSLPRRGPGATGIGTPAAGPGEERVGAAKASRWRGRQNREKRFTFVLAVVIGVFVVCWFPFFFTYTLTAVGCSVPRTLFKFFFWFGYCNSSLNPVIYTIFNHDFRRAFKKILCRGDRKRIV
Summary of the method: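 Displacement of a specific radioligand from HT29 membrane protein was counted by filter scintillation after 1 h. Compounds were screened in duplicate at 25 uM, and actives were retested in concentration series. Fitting was positive-direction against DMSO.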

[16] = molecular target: human Adrenergic, Alpha 2c Receptor (Adra2C), ADRA2C (gene 152) (UniProt P18825); experiment: NVS_GPCR_hAdra2C: NovaScreen (NVS) G Protein-Coupled Receptor Assay for human Adrenergic, Alpha 2c Receptor (Adra2C) (AID 2283259)
human Adrenergic, Alpha 2c Receptor (Adra2C), ADRA2C (gene 152), sequence (P18825 whole entry, looked up): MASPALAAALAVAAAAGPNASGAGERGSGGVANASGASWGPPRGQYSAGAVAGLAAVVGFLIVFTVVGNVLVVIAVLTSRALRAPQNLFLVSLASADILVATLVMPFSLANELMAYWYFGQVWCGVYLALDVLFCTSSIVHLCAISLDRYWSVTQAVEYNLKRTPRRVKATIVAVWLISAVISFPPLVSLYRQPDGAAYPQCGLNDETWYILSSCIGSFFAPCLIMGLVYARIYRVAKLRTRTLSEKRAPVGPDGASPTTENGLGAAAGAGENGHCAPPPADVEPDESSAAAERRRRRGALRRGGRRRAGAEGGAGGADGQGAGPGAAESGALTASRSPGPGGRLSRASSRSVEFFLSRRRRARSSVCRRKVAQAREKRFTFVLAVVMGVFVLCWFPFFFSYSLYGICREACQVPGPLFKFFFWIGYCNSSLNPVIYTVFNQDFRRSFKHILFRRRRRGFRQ
Summary of the method: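 Screened first in duplicate at 25 uM, with actives then run as concentration series. Membranes from Sf9 cells were exposed for 1 h, and displacement of radioligand was counted after filtration, using DMSO as baseline.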

[17] = molecular target: Beta-2 adrenergic receptor (Homo sapiens) (UniProt P07550); experiment: NVS_GPCR_hAdrb2: NovaScreen (NVS) G Protein-Coupled Receptor Assay for human Adrenergic, Beta 2 Receptor (Adrb2) (AID 2283261)
Summary of the method: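 Compounds screened in duplicate at 25 uM, then actives in concentration series. Human beta-2 receptor from CHO material, cell-free; radioligand displacement after 1 h measured by filtration and scintillation against DMSO baseline.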

[18] = molecular target: human Adrenergic, Beta 3 Receptor (Adrb3), ADRB3 (gene 155) (UniProt P13945); experiment: NVS_GPCR_hAdrb3: NovaScreen (NVS) G Protein-Coupled Receptor Assay for human Adrenergic, Beta 3 Receptor (Adrb3) (AID 2283262)
human Adrenergic, Beta 3 Receptor (Adrb3), ADRB3 (gene 155), sequence (P13945 whole entry, looked up): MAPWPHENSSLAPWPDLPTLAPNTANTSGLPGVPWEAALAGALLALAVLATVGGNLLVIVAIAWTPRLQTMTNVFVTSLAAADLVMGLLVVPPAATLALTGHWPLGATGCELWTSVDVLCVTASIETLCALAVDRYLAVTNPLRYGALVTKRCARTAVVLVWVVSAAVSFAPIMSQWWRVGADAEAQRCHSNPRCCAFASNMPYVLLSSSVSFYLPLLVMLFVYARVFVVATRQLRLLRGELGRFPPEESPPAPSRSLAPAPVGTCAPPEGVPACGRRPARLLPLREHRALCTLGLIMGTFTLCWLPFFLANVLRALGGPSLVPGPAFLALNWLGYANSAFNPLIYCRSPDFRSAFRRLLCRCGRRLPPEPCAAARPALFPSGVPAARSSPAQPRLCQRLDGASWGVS
Summary of the method: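 A cell-free filter binding assay read by scintillation counting, with displacement of a specific radioligand measured after 1 hour. The receptor source was SK-N-MC extracts (cells pretreated with isoproterenol and 8-bromo-cAMP). Compounds were first tested at 25 uM in duplicate and then in concentration series.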

[19] = molecular target: Type-1 angiotensin II receptor (Homo sapiens) (UniProt P30556); experiment: NVS_GPCR_hAT1: NovaScreen (NVS) G Protein-Coupled Receptor Assay for human Angiotensin II receptor type 1 (AT1) (AID 2283263)
Summary of the method: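 Hits from a 25 uM duplicate screen (threshold e.g. 30% inhibition) were run in concentration-response with 50 uM top concentration. Displacement of specific radioligand from KAN-TS membrane preparations measured after 3 h by filter scintillation, DMSO as baseline.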

## Oc1c(I)cc(I)cc1I
[1]
  outcome: inactive

## COc1cc(-c2ccc(N)c(OC)c2)ccc1N
[2]
  outcome: inactive
[3]
  outcome: inactive

## N#CCc1ccc(Cl)cc1
[4]
  AC50: 25 µM (active)

## O=C1C2(Cl)C3(Cl)C4(Cl)C(Cl)(Cl)C5(Cl)C3(Cl)C1(Cl)C5(Cl)C24Cl (stereo not drawn)
[5]
  outcome: inactive
[3]
  AC50: 1.04 µM (active)
[1]
  AC50: 0.11 µM (active)
[6]
  AC50: 0.978 µM (active)

## CCNc1nc(NC(C)(C)C)nc(SC)n1
[7]
  AC50: 17.8 µM (active)
[1]
  AC50: 17.4 µM (active)

## COP(=S)(OC)Oc1ccc(Sc2ccc(OP(=S)(OC)OC)cc2)cc1
[8]
  outcome: inactive
[1]
  AC50: 17.1 µM (active)

## COS(=O)(=O)c1ccc(C)cc1
[1]
  outcome: inactive

## Nc1cccc2ccccc12
[4]
  AC50: 25 µM (active)

## C=C(C)C(=O)[O][Sn]([CH2]CCC)([CH2]CCC)[CH2]CCC
[9]
  AC50: 2.56 µM (active)
[10]
  AC50: 6.14 µM (active)
[8]
  AC50: 1.86 µM (active)
[11]
  AC50: 36.2 µM (active)
[12]
  AC50: 14 µM (active)
[5]
  AC50: 2.16 µM (active)
[13]
  AC50: 16.9 µM (active)
[14]
  AC50: 4.82 µM (active)
[7]
  AC50: 25 µM (active)
[3]
  AC50: 0.499 µM (active)
[1]
  AC50: 6.84 µM (active)
[15]
  AC50: 4.06 µM (active)
[6]
  AC50: 0.925 µM (active)
[16]
  AC50: 0.281 µM (active)
[17]
  AC50: 4.57 µM (active)
[18]
  AC50: 25 µM (active)
[19]
  AC50: 2.23 µM (active)

## CC(C)(C)CC(C)(C)c1ccc(O)cc1
[3]
  AC50: 34.1 µM (active)
[1]
  outcome: inactive
[16]
  AC50: 25 µM (active)

## CN(C)N=O
[10]
  outcome: inactive
[18]
  outcome: inactive

## COc1ccc(OC)c(C=O)c1
[4]
  AC50: 17.3 µM (active)

## O=C(O)C(F)(F)C(F)(F)C(F)(F)C(F)(F)C(F)(F)C(F)(F)F
[10]
  AC50: 17.3 µM (active)
